Where “and” joins values, the source holds several entries; their conditions need not be identical. Equal entries are not always repeated. Inconclusive results are not listed. Calls of active or inactive are those of the source. Unless noted, the call rests on the fitted dose curve; in most records, active means well fitted curve in the direction sought with a large enough effect; inconclusive means small, poorly fitted or top-dose-only effect, or another doubt; inactive means no such curve, though single readings can be large; an effect the other way counts as inactive or inconclusive.
What was measured:
[1] = AP1 Signaling Pathway (AID 357; active means well fitted curve in either direction with a large enough effect, not every such curve was filed as active; further: on the % scale 0 is the no-effect control and ±100 the full control effect); settings: ME-180 AP-1-bla reporter, EGF-induced, beta-lactamase ratio, 5 h
Summary of the method: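 ME-180 cells with beta-lactamase reporter under AP-1 response element, stimulated with EC50 EGF; compounds tested in titration series, 5 h at 37 °C. CCF4 substrate added 2.5 h at room temperature; 460/530 nm emission ratio gave %activity and AC50.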

[2] = target: Cytochrome P450 1A2 (Homo sapiens) (UniProt P05177); test: p450-cyp1a2 (AID 410; calls by dose curve;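 further: -100% = full effect of reference inhibitor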)
Summary of the method: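 Human CYP1A2 (20nM) demethylated Luciferin-ME at its Km (100uM) in 100mM KPO4. After 10 min compound preincubation, NADPH regeneration ran the reaction 60 min at room temperature. Luciferin was read by luminescence, normalized to 57 uM furafylline.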

[3] = NFAT Signaling Pathway (AID 444; active means well fitted curve in either direction with a large enough effect, not every such curve was filed as active;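 further: carbachol stimulus at about its EC50 of 1 µM final; on the % scale 0 is the no-effect control and ±100 the full control effect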); settings: Jurkat NFAT-bla M1, carbachol, beta-lactamase ratio, 5 h; at 38 µM (top of the series)
Summary of the method: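 Jurkat cells carrying an NFAT-driven β-lactamase reporter and co-transfected muscarinic M1 receptor were treated with compound plus carbachol (1 uM final, an EC50 level) for 5 h at 37 °C. CCF4 loading followed for 1 h at RT; 460/530 nm ratio gave %activity.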

[4] = Stat Signaling Pathway (AID 446; active means well fitted curve in either direction with a large enough effect, not every such curve was filed as active;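 further: ME-180 cervical cancer cells given 40 pM IL-6 alongside compound; SIE-controlled beta-lactamase reporter measured as 460/530 nm FRET emission ratio; on the % scale 0 is the no-effect control and ±100 the full control effect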); settings: ME-180 SIE beta-lactamase reporter, IL-6 stimulated, 5 h
Summary of the method: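 ME-180 SIE-bla cells; overnight plating; cpd + IL-6 40 pM, 5 h, 37 C; LiveBLAzer 2.5 h RT; 460/530 nm emission ratio. Normalized to 300 pM IL-6 and 125 nM JAK inhibitor controls.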

[5] = target: Glucocorticoid receptor (Homo sapiens) (UniProt P04150); test: GR-GFP Redistribution (AID 450;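 active means compounds whose dose series gives a full or clear partial fitted curve of increased nuclear translocation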; further: potency means the concentration at half of the fitted maximal effect); settings: U2OS GR-GFP nuclear translocation, laser cytometry, 2 h
[6] = target: Glucocorticoid receptor (Homo sapiens) (UniProt P04150); test: GR-EFC Redistribution (AID 451; calls by dose curve; further: potency means the concentration at half of the fitted maximal effect); settings: CHO-K1 GR-EFC translocation, beta-gal luminescence, 2 h
Summary of the method: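 CHO-K1 cells stably expressing nuclear-localized β-gal enzyme acceptor and GR fused C-terminally to the enzyme donor fragment; ligand-driven nuclear translocation restores β-gal by complementation. Compounds titrated up to 46 uM final, 2 h at 37 °C; luminescence read.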

[7] = target: Mitogen-activated protein kinase 10 (Mus musculus) (UniProt Q61831); test: JNK3 AlphaScreen Assay (AID 530; active means well fitted curve in either direction with a large enough effect, not every such curve was filed as active;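 further: kinase came from lysate of stimulated human HepG2 cells; signal reports phosphorylation of biotinylated GST-cJun 1-79 at Ser73 with 10 µM ATP; on the % scale 0 is the no-effect control and ±100 the full control effect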)
Summary of the method: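 JNK3 came from HepG2 lysates pre-activated with IL-1beta and TNF-alpha and phosphorylated biotinylated GST-cJun (1-79) at 10 uM ATP, pH 7.6, room temperature. Compounds were titrated. AlphaScreen signal used anti-phospho-cJun (Ser73) antibody.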

[8] = target: 3',5'-cyclic-AMP phosphodiesterase 4B (Homo sapiens) (UniProt Q07343); test: qHTS Assay for Inhibitors of PDE-IV (AID 607; active means well fitted activation curve with a large enough effect in the main read-out, with a control signal flat, not every such curve was filed as active; further: % of control where 0% means no effect)
Summary of the method: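 ACTOne HEK293 cells carry a modified cAMP-gated CNG channel and express endogenous PDE4; plated 1000 cells/well, compounds up to 22.9 uM final. Membrane-potential dye fluorescence (ex 535/em 590) was read; parental cells received 10 uM forskolin + 100 uM RO 20-1724.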

[9] = target: Guanine nucleotide-binding protein G(i) subunit alpha-1 (Homo sapiens) (UniProt P63096); test: qHTS Assay for Inhibitors of RGS12 GoLoco Motif Activity (Green Fluorophore) (AID 879);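 further: 0% = labeled peptide with Gαi1 and full inhibition = labeled peptide alone without protein; negative values mean loss of peptide binding seen as reduced polarization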
Summary of the method: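 Fluorescence polarization assay: 50 nM Gαi1 with 10 nM FITC-labeled RGS12 GoLoco peptide in 10 mM Tris pH 7.5, 150 mM NaCl, 0.1 mM GDP, 0.05% NP40, 10 min at room temperature with compound.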

[10] = target: Cytochrome P450 2C19 (Homo sapiens) (UniProt P33261); test: qHTS Assay for Inhibitors and Substrates of Cytochrome P450 2C19 (AID 899); further: on the % scale 0 is the no-effect control and ±100 the full control effect; nearly all actives have a fitted effect of over 60% in size
Summary of the method: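 In 50mM KPO4, the reaction held 5nM enzyme and KM-level (10uM) Luciferin-H EGE; it ran 60 min at 37C after NADPH regeneration and a 10 min compound preincubation. Luminescence values were scaled to 57uM ketoconazole as complete inhibition.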

[11] = target: Muscarinic acetylcholine receptor M1 (Rattus norvegicus) (UniProt P08482); test: qHTS Assay for Antagonists of Acetylcholine Muscarinic M1 Receptor: Measurement of IP-One Response (AID 944); further: nearly all actives have a fitted effect of over 75% in size
Summary of the method: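 CHO cells expressing rat M1 receptor, recovered overnight, were pre-incubated 10 min with compound, then stimulated 30 min with carbachol at EC80 (200 nM) in LiCl-containing buffer, pH 7.4. IP1 accumulation was read by HTRF (620/665 nm).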

[12] = target: Pyruvate kinase (Leishmania mexicana) (UniProt Q27686); test: qHTS Validation Assay for Inhibitors of Leishmania Mexicana Pyruvate Kinase (AID 945);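 further: 0% = DMSO only neutral control wells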
Summary of the method: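 Eight-point qHTS titrations; enzyme 0.2 nM LmPYK (E451W mutant); substrates 0.5 mM PEP, 0.1 mM ADP; 7 mM MgCl2; 1 h room temperature; PKLight luminescence normalized to neutral control.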

[13] = target: Pyruvate kinase PKM (Homo sapiens) (UniProt P14618); test: qHTS Assay for Activators of Human Muscle Pyruvate Kinase (AID 954; active means well fitted curve in the direction sought with a large enough effect, not every such curve was filed as active;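 further: 0% = uninhibited enzyme and -100% = no enzyme or full thiadiazolimine inhibition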)
Summary of the method: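 Luminescence from a luciferase ATP-detection/stop reagent reported PKM2 activity. Reactions contained 0.1 nM purified human enzyme, 0.5 mM PEP, 0.1 mM ADP and 7 mM MgCl2 at pH 7.2, run 1 h at RT.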

[14] = target: Alpha-galactosidase A (Homo sapiens) (UniProt P06280); test: Counterscreen for Glucocerebrosidase Inhibitors: qHTS Assay for Human alpha-Galactosidase at pH 4.5 (AID 992); further: 0% is about no effect
Summary of the method: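 Enzyme at 2 nM final was combined with compound (0.7 nM to 77 uM) and 80 uM 4-methylumbelliferyl alpha-D-galactopyranoside in 50 mM citric acid, 0.005% Tween-20, pH 4.5. After 20 min at room temperature, fluorescence was read (Ex 365/Em 440 nm); AC50 came from Hill fits.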

[15] = target: alpha-glucosidase (Oryza sativa, rice) (UniProt Q653V4); test: Counterscreen for Glucocerebrosidase Inhibitors: qHTS Assay for Rice alpha-Glucosidase at pH 5.0 (AID 997);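 further: 0% = full activity with enzyme and -100% = basal without enzyme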
Summary of the method: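 Rice alpha-glucosidase (4 nM final) with 400 uM 4-methylumbelliferyl-alpha-D-glucopyranoside in citrate buffer pH 5.0, 20 min at room temperature, stopped at pH 10; fluorescence 365/440 nm, compounds 0.7 nM–77 uM, AC50 from Hill fits.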

[16] = qHTS Assay for Lipid Storage Modulators (AID 1519; calls by dose curve); settings: Drosophila S3 cells, BODIPY lipid droplet/cell ratio, laser cytometry, cells loaded with oleic acid
Summary of the method: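 Cells seeded at 5,000 per well were treated with compounds over a concentration series and loaded with oleic acid (400 uM, as added). Lipid droplet fluorescence (488 nm excitation, 500-530 nm channel) was read by laser-scanning cytometry and normalized to 20 uM Triacsin C.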

[17] = target: Ubiquitin carboxyl-terminal hydrolase 1 (Homo sapiens) (UniProt O94782); test: Inhibitors of USP1/UAF1: Pilot qHTS (AID 504865);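 further: rhodamine fluorescence freed from ubiquitin-rhodamine substrate followed over time; top concentration of the series differs between compounds; on the % scale 0 is the no-effect control and ±100 the full control effect; nearly all actives have a fitted effect of over 35% in size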
Summary of the method: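 Enzyme-free wells gave the negative control, while test wells held 1nM USP1/UAF1 preincubated with compound for 15 min at room temperature. Ub-Rho at 150nM final started the reaction, and fluorescence at 480/540 nm was recorded kinetically.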

[18] = target: DNA dC->dU-editing enzyme APOBEC-3G (Homo sapiens) (UniProt Q9HC16); test: qHTS for inhibitors of Vif-A3G interactions: Validation (AID 588379); further: 0% is about no effect
Summary of the method: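 HeLa cells stably expressing Vif and A3G-eYFP, 700 cells/well, incubated overnight at 37 deg C, then exposed to compound overnight at 37 deg C. Inhibition of Vif-mediated degradation read as increased yellow fluorescence (Ex 488/Em 500-530) by laser-scanning cytometry.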

[19] = test system: Zika virus NS2B-NS3 protease; test: Primary screen GU AMC qHTS for Zika virus inhibitors (AID 1347154);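 further: 0% = no-inhibitor control and -100% = no-enzyme control; nearly all actives have a fitted effect of over 70% in size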
Summary of the method: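 Unlinked Zika NS2B hydrophilic domain/NS3 protease domain noncovalent complex (25 nM final) in 10 mM Tris-HCl pH 8.0, 0.01% Tween 20, with AMC peptide substrate. Fluorescence (ex 340, em 450 nm) change over 15 min, room temperature; percent inhibition fitted to 4-parameter Hill equation.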

[20] = Primary qHTS for small molecule stabilizers of the endoplasmic reticulum resident proteome: Secreted ER Calcium Modulated Protein (SERCaMP) assay (AID 1508630); further: on the % scale 0 is the no-effect control and ±100 the full control effect
Summary of the method: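 GLuc-SERCaMP-expressing SH-SY5Y cells, pretreated 16 h with compound, are challenged with thapsigargin to empty ER calcium stores; after 4 h, coelenterazine is added directly to the medium and luminescence is imaged.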

[21] = target: Cytochrome P450 3A4 (Homo sapiens) (UniProt P08684); test: qHTS Assay for Inhibitors and Substrates of Cytochrome P450 3A4 (AID 884); further: on the % scale 0 is the no-effect control and ±100 the full control effect; nearly all actives have a fitted effect of over 50% in size
Summary of the method: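 20 nM human CYP3A4 with 25 uM Luciferin-PPXE (at KM) in 200 mM KPO4, preincubated 10 min with compound; NADPH regeneration started a 60 min RT reaction. Luciferin detected by luminescence, normalized to 57 uM ketoconazole as full inhibition.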

[22] = target: Phospholipid hydroperoxide glutathione peroxidase GPX4 (Homo sapiens) (UniProt P36969); test: Primary qHTS Assay for Inhibitors of Recombinant Selenoprotein Glutathione Peroxidase 4 (GPX4) (AID 1845192); settings: outcome: dose series up to 50 µM unless noted; further: nearly all actives have a fitted effect of over 65% in size
Summary of the method: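 GR-coupled readout: 100 nM GR, 1 mM GSH, 0.5 mM NADPH; NADPH fluorescence (ex 340/em 450 nm) read at t=0 and after 15 min RT. GPX4 200 nM, preincubated 30 min with compound; substrate 0.5 mM CHP.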

[23] = measured here: cell count channel max response
[24] = measured here: lipid channel max response

Sequence of Glucocorticoid receptor (Homo sapiens) (P04150 whole entry, looked up, the tested form may be a part): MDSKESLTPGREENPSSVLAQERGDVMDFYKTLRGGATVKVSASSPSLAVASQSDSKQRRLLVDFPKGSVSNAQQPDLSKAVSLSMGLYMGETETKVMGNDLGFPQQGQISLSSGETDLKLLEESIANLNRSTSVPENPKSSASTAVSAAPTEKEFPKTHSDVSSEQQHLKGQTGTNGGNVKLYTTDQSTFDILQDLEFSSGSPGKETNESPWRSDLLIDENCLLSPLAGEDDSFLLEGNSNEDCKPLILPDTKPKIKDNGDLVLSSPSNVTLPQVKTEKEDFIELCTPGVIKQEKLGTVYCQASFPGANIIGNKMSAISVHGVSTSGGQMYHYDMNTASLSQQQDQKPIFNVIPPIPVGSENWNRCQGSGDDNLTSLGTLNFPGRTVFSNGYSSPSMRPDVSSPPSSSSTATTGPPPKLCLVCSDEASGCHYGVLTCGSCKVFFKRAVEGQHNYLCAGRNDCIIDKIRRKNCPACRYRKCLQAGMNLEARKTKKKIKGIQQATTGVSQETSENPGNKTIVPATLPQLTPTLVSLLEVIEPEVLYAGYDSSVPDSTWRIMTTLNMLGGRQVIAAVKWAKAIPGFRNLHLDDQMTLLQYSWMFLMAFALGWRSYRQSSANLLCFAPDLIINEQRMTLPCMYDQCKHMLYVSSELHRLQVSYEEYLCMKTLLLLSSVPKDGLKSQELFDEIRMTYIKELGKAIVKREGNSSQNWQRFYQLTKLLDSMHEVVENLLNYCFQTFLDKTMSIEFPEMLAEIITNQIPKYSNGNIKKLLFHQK
Sequence of 3',5'-cyclic-AMP phosphodiesterase 4B (Homo sapiens) (Q07343 whole entry, looked up): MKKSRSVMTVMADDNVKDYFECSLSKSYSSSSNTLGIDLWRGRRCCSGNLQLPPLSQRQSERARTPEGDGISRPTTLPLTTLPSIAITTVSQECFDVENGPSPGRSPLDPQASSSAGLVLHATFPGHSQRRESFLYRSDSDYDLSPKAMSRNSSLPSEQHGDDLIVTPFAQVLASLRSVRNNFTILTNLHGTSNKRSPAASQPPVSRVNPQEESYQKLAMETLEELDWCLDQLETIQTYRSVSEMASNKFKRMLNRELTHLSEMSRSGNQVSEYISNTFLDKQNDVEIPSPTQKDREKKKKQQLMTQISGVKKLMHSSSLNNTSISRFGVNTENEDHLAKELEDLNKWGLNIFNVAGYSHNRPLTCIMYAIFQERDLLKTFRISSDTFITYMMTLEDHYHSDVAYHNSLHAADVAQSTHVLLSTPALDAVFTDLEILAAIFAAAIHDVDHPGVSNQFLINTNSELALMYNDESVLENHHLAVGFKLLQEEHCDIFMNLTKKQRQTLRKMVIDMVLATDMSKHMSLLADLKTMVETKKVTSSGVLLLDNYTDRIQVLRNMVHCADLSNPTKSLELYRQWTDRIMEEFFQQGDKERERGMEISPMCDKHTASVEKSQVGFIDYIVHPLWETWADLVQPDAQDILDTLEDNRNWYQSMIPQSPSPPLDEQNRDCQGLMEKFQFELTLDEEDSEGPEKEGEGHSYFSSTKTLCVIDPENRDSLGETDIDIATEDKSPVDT
Sequence of Cytochrome P450 1A2 (Homo sapiens) (P05177 whole entry, looked up): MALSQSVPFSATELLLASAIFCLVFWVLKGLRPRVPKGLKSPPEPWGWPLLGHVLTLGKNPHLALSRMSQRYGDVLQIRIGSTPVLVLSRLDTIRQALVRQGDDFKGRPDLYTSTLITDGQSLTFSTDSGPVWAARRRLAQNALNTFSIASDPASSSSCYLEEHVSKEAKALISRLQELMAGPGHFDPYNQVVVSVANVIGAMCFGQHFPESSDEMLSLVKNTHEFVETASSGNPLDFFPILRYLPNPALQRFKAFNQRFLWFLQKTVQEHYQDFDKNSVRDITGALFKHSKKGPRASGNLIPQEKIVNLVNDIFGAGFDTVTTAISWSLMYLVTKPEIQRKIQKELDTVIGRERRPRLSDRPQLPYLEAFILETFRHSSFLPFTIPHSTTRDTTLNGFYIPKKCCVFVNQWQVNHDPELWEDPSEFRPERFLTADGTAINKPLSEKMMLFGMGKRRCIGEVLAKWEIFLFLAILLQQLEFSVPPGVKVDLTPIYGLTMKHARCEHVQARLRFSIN
Sequence of DNA dC->dU-editing enzyme APOBEC-3G (Homo sapiens) (Q9HC16 whole entry, looked up): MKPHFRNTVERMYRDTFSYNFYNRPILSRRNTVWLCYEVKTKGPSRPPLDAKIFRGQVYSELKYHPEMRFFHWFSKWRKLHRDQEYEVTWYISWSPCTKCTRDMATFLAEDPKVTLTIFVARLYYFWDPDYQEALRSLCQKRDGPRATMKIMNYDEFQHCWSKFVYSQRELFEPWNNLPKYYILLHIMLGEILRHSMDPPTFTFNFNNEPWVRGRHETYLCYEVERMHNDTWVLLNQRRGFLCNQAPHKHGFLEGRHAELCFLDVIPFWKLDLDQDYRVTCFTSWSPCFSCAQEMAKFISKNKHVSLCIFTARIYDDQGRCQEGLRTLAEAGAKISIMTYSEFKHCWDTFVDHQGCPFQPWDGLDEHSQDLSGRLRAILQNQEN
Sequence of Muscarinic acetylcholine receptor M1 (Rattus norvegicus) (P08482 whole entry, looked up): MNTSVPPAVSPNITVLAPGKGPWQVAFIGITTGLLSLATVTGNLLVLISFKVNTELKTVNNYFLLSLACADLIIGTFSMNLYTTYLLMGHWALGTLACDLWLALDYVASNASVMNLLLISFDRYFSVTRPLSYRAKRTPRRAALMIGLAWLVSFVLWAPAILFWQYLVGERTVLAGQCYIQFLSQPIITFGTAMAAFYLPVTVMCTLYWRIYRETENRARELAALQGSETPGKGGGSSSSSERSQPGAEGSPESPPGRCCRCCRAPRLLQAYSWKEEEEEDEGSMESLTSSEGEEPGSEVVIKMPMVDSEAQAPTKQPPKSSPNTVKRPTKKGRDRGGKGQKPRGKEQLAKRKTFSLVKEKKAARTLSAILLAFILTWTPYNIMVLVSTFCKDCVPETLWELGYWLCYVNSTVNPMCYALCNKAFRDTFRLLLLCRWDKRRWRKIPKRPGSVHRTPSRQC
Sequence of Cytochrome P450 2C19 (Homo sapiens) (P33261 whole entry, looked up): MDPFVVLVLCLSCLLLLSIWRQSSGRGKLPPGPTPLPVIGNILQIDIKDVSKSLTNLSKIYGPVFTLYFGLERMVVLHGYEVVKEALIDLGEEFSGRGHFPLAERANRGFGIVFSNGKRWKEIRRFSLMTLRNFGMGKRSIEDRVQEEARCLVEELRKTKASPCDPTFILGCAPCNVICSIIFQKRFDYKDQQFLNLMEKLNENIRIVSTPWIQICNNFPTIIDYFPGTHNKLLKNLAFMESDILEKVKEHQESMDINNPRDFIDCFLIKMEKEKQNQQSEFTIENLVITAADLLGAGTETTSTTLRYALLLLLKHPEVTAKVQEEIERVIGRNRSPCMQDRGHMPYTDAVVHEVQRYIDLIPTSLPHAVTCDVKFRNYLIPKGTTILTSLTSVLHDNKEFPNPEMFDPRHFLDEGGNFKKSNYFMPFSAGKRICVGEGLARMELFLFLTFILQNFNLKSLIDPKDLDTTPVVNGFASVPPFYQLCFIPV
Sequence of Ubiquitin carboxyl-terminal hydrolase 1 (Homo sapiens) (O94782 whole entry, looked up): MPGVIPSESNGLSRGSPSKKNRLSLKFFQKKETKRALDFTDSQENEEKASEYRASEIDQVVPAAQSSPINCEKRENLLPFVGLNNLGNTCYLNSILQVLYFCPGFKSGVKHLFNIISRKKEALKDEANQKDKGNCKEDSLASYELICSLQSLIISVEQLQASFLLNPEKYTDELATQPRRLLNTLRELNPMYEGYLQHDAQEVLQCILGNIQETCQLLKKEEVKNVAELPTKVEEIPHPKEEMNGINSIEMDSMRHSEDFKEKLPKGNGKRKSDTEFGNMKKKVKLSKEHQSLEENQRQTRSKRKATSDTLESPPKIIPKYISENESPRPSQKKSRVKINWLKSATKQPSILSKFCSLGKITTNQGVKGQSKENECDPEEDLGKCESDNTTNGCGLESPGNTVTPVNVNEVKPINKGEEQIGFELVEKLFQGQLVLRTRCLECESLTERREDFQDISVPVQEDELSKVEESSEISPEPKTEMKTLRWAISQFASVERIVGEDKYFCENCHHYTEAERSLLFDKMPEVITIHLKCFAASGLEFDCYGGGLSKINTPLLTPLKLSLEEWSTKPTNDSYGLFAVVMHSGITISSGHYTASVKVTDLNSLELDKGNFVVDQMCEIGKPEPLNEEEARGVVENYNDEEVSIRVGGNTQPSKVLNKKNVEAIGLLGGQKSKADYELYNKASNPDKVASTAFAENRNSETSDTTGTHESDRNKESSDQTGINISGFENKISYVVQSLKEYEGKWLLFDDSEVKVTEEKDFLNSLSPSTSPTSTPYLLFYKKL
Sequence of Pyruvate kinase (Leishmania mexicana) (Q27686 2-499 E452W): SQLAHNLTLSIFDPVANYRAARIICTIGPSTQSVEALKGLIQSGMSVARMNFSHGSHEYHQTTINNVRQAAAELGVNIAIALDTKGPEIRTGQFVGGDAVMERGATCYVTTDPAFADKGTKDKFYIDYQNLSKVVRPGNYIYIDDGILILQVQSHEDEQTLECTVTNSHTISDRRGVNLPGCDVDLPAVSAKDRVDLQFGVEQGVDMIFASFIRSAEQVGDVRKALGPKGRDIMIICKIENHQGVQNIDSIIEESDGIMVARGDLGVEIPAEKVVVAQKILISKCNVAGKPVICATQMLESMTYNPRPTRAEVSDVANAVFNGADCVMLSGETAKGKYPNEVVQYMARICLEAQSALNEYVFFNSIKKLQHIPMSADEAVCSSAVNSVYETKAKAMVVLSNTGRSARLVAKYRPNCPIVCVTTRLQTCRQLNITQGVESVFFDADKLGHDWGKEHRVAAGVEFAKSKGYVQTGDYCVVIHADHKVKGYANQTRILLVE
Sequence of Phospholipid hydroperoxide glutathione peroxidase GPX4 (Homo sapiens) (P36969 whole entry, looked up): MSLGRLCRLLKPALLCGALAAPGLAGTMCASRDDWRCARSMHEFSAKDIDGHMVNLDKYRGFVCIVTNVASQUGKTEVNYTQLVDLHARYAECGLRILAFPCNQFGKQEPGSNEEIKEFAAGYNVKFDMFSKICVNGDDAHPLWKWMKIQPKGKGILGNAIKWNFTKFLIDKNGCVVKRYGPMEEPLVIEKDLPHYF

CC(C)NC[C@H](O)c1ccc(NS(C)(=O)=O)cc1
-18.8% and 17.8%: max response [16, 24]
-18.7% and 20.5%: max response [16, 23]
inactive: activity change, negative = inhibition ([1]; at 17.2 µM (top of the series)) -5.04% | activity change, negative = inhibition ([1]; at 38 µM (top of the series)) -0.189% | Potency [2] | activity change, negative = inhibition [3] -7.39% | activity, negative = inhibition ([4]; at 17.2 µM (top of the series)) -2.38% | activity, negative = inhibition ([4]; at 38 µM (top of the series)) 2.96% | Potency [5] > 46 µM and > 20.6 µM | Potency [6] > 46 µM and > 20.6 µM | Potency [7] | Potency [8] | outcome [9] | Potency [10] | Potency [11] | Potency [12] | outcome [13] | outcome [14] | outcome [15] | activity change, negative = inhibition ([16]; at 25.7 µM (top of the series)) -2.05% | activity change, negative = inhibition ([16]; at 57.5 µM (top of the series)) -2.56% | Potency [17] | Potency [18] | Potency [19] | Potency [20]

CCCCC/C=C\C\C=C/C=C/C=C/[C@@H](SC[C@H](N)C(=O)O)[C@@H](O)CCCC(=O)O
inactive: activity change, negative = inhibition [19] 5.9% [at 0.59 µM] | activity change, negative = inhibition [20] -5.61% [at 0.478 µM]

N[C@H](Cc1cnc[nH]1)C(=O)O
-9.8%: max response [16, 23]
inactive: Potency [21] | activity change, negative = inhibition ([16]; at 57.5 µM (top of the series)) -0.699% | Potency [18] | Potency [19] | Potency [20] | Potency [22]
-11.7%: max response [16, 24]

CCCCCCCCCCCCC/C=C/[C@@H](O)[C@H](CO)NCCCCCCCC
inactive: activity change, negative = inhibition [19] 15.2% [at 6.83 µM] | activity change, negative = inhibition [20] -10.1% [at 3.88 µM]
